For one experiment, the target named is Focal adhesion kinase 1 (Homo sapiens) (UniProt Q05397). The experiment in a line: PTK2 protein binding on printed compound slides – biochemical, small-molecule microarray, 635/667 nm fluorescence, BSA, DTT, primary screen (AID 1130).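 Note: composite of spot emission at 667 nm and signal to noise over triplicate slides.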 The conditions noted are these: 635 nm fluorescence, higher = more signal.
Sequence of Focal adhesion kinase 1 (Homo sapiens) (Q05397 whole entry, looked up): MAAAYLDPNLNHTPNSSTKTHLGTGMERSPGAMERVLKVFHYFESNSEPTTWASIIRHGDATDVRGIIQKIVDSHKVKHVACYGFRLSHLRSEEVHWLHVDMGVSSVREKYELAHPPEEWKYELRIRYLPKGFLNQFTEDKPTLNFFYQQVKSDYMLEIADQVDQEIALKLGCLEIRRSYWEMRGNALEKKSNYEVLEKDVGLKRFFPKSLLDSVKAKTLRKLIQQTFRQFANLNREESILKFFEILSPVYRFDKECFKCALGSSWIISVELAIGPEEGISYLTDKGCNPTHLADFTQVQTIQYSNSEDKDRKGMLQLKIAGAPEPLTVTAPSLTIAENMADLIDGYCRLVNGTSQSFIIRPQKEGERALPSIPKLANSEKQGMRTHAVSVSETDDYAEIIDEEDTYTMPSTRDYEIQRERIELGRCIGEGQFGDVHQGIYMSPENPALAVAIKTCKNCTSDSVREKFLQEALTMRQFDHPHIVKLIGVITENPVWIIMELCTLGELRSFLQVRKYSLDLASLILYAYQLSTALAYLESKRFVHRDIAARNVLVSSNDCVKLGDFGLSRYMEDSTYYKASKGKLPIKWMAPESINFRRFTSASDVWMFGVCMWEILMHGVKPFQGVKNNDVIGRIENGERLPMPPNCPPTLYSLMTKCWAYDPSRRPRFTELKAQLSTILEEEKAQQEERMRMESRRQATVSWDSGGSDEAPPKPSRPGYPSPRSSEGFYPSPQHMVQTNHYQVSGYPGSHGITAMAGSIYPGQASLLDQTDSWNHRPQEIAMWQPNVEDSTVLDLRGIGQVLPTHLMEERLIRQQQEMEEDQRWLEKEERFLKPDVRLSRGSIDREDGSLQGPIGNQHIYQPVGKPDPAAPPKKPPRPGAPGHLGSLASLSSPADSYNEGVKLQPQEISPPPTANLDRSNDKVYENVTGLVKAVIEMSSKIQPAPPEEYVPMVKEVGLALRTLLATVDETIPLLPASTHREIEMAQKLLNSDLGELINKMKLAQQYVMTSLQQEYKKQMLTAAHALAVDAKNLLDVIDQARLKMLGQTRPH
Turning to `CC(=O)N1CC(C(O)C2C=CC3C(=O)NC(=O)C3N2Nc2ccc(Cl)cc2Cl)c2ccccc21` (configuration not stated), the composite z-score was -0.416.

Molecule `COC(=O)[C@@]1(Cc2ccc(F)cc2)[C@H]2c3cc(C(=O)N(C)C)n(Cc4c(CO)[nH]cc(C)c4=O)c3C[C@H]2CN1C(=O)c1ccccc1` showed a composite z-score of 0.0551. `CC(C)[C@H]1NC(=O)[C@@]23C(=O)N[C@@H](Cc4ccccc4)C2[C@H](C)[C@@]2(C)O[C@H]2C3/C=C/CCC/C=C/CNC(=O)[C@H](Cc2ccccc2)NC1=O` (some centres not stated) displayed a composite z-score of 0.205.

Molecule `CCOC(=O)C[C@H]1[C@H](OC(=O)c2ccccc2-c2ccccc2)[C@@H](NC(=O)c2ccccc2)c2cc(OCCCO)ccc2N1C(=O)c1ccccc1` registered a composite z-score of 0.59. Same read-out and setting: as for `COC(=O)[C@@]1(Cc2ccccc2CN=[N+]=[N-])N=C(c2ccc(OCCCO)cc2)O[C@H]1c1ccccc1`, the figure is 0.32; as for `C=C(COC)C(=O)CC[C@@H](OC(=O)c1cccnc1)c1ccccc1OCCO`, -0.54. Same read-out and setting: as for `CC1CC/C=C\[C@H]2OC34C=CCN(CCN5CCOCC5)C(=O)[C@H]3N(C(C)CO)C(=O)[C@@H]4C2C(=O)O1` (some centres not stated), the figure is -0.421. `[N-]=[N+]=NCc1ccccc1[C@H]1OC(c2ccc(OCCCO)cc2)=N[C@@]1(CCS(=O)(=O)c1ccccc1)C(=O)NCc1ccccc1` came in with a composite z-score of 0.13.

In turn, `COc1ccc([Si](C)(C)[C@H]2[C@H](CCO)O[C@@]3(C(=O)N(Cc4ccc(N5C(=O)c6ccccc6Oc6ccccc65)cc4)c4ccccc43)[C@@H]2C)cc1` showed a composite z-score of -0.266. The same measure, in the same setting: for `O=C(NCC(O)CO)[C@@]1(CCS(=O)(=O)c2ccccc2)COC(c2ccc(OCCCO)cc2)=N1` (some centres not stated) the value was 0.204. On the same count and under the same terms, for `C=CCC(OC(C)=O)[C@@H]1[C@@H](N(Cc2cccc3ccccc23)C(=O)Cc2ccc(F)cc2)c2cc(OCCCO)ccc2N1C(=O)c1ccc(-c2ccccc2)cc1` (some centres not stated) the value was 0.365; for `C=CCNC(=O)[C@@H]1[C@H]2C(=O)O[C@H](c3ccccc3)[C@H](c3ccccc3)N2[C@H](c2ccc(O)cc2)[C@@]12C(=O)N(C(=O)OCCOC)c1ccc(C#CCCO)cc12`, 0.863. Same read-out and setting: as for `C=CCNC(=O)[C@@H]1[C@H]2C(=O)O[C@H](c3ccccc3)[C@H](c3ccccc3)N2[C@H](c2ccc(OCCO)cc2)[C@@]12C(=O)N(C(=O)OCCOC)c1ccc(C#CCCO)cc12`, the figure is 1.12; as for `C=CCOC(=O)[C@H]1[C@@H]2C(=O)O[C@@H](c3ccccc3)[C@@H](c3ccccc3)N2[C@@H](c2ccc(OCCOC(=O)[C@H]3C[C@H]4C(=O)N[C@@H](CCCCNC(C)=O)C(=O)N4[C@H]3c3cccc(OCCO)c3)cc2)[C@]12C(=O)Nc1ccc(I)cc12`, 0.439; as for `COCCOC(=O)N1C(=O)[C@@]2(c3cc(C#CC4=CCCCC4)ccc31)[C@H](c1ccc(O)cc1)N1[C@H](c3ccccc3)[C@H](c3ccccc3)OC(=O)[C@H]1[C@@H]2C(=O)NC[C@H](O)c1ccccc1`, 0.26.

In the case of `CN1C(=O)C2C=CC(C(O)c3ccc(I)cc3)N(Nc3ccccc3)C2C1=O` (configuration not stated), the composite z-score was -0.161.

For the next experiment, the system named is Fibrinogen (Alexa647-labelled). Description: Alexa647-fibrinogen binding to printed small molecules – biochemical, small-molecule microarray, 635/667 nm fluorescence, artefact control for SMM control-protein annotation, profiling panel (AID 1131).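 Note: z-score merges 667 nm fluorescence with per-spot signal-to-noise over triplicate slides.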 Conditions: fibrinogen-A647 binding fluorescence, higher = more signal.
As for `CN(C)C(=O)[C@@]1(Cc2ccccc2)COC(c2ccc(OCCCO)cc2)=N1`, the composite z-score was determined as 0.414. The same measure, in the same setting: for `CO[C@H]1O[C@H](CO)[C@@H](OC(=O)CCc2ccccc2)[C@H](OC(=O)c2cc3ccccc3[nH]2)[C@H]1OC(=O)c1cc2ccccc2[nH]1` the value was 0.824; for `CN1C(=O)C2C=CC(C(O)c3cc(C(F)(F)F)cc(C(F)(F)F)c3)N(Nc3ccccc3)C2C1=O` (configuration not stated), -0.35; for `COCCOC(=O)N1C(=O)[C@@]2(c3cc(C#CCCO)ccc31)[C@H](C(N)=O)[C@H]1C(=O)O[C@H](c3ccccc3)[C@H](c3ccccc3)N1[C@@H]2c1ccc(OCCO)cc1`, 0.877. The same measure, in the same setting: for `COCCOC(=O)N1C(=O)[C@@]2(c3cc(C#Cc4ccc(OC)cc4)ccc31)[C@H](C(=O)NC[C@H](O)c1ccccc1)[C@H]1C(=O)O[C@H](c3ccccc3)[C@H](c3ccccc3)N1[C@@H]2c1ccc(OCCO)cc1` the value was 0.801. The same measure, in the same setting: for `COCCOC(=O)N1C(=O)[C@@]2(c3cc(C#CCNC(N)=O)ccc31)[C@H](c1ccc(OCCO)cc1)N1[C@H](c3ccccc3)[C@H](c3ccccc3)OC(=O)[C@H]1[C@@H]2C(N)=O` the value was 0.663. In turn, `CC(=O)NCCCC[C@@H]1NC(=O)[C@H]2C[C@@H](C(=O)NCCCCCNC(=O)CS)[C@@H](c3cccc(OCCO)c3)N2C1=O` gave a composite z-score of 0.108. `O=C1O[C@H](c2ccccc2)[C@H](c2ccccc2)N2[C@H]1[C@@H](C(=O)N1CCCCCCC1)[C@]1(C(=O)Nc3ccc(C#CC4(O)CCCCCC4)cc31)[C@H]2c1ccccc1OCCO`: the composite z-score came out at 0.713. On to `COCCCNC(=O)[C@@]1(c2ccc([N+](=O)[O-])cc2)CC(=O)N(CC23CC4CC(CC(C4)C2)C3)[C@@H]1c1ccc(CO)cc1I`, for which the composite z-score was found to be 0.705.

The molecule `COc1ccc(C#Cc2ccc3c(c2)[C@]2(C(=O)N3)[C@H](C(=O)N3CCCCCCC3)[C@H]3C(=O)O[C@H](c4ccccc4)[C@H](c4ccccc4)N3[C@@H]2c2ccc(O)cc2)cc1` showed a composite z-score of 0.729.

In the case of `C=C(/C(=C/C[C@H](OC(=O)c1ccncc1)c1cccc(OCCO)c1)c1cnc2ccccc2c1)C(C)C`, the composite z-score was 0.247.

Consider `CCCCCCCCCCC(O)C1C=CC2C(=O)N(C)C(=O)C2N1Nc1cc(OC)c(OC)c(OC)c1` (configuration not stated), for which the composite z-score was -0.203. `Nc1cc(Br)ccc1C(=O)O` showed a composite z-score of 0.777. Turning to `CN(C)C(=O)[C@]1(CCS(=O)(=O)c2ccccc2)N=C(c2ccc(OCCCO)cc2)O[C@@H]1c1ccccc1`, the composite z-score was 1. Still for that read-out and setting: for `O=C1N(CCS(=O)(=O)c2ccccc2)Cc2ccccc2[C@@H]2OC(c3ccc(OCCCO)cc3)=N[C@]12CCS(=O)(=O)c1ccccc1` the value was 0.645; for `COc1ccc([Si](C)(C)[C@H]2[C@H](CC(=O)N3Cc4ccccc4C[C@H]3CO)O[C@@]3(C(=O)N(Cc4ccc(N5C(=O)c6cccc7cccc5c67)cc4)c4ccccc43)[C@@H]2C)cc1`, 0.405; for `COCC1=C2[C@@H](CCc3ccccc3)OB(O)C[C@@H]2[C@@H]2C(=O)N(C)C(=O)[C@@H]2C1`, 0.353.

Take `CC(C)OC(=O)CC(=O)CC(O)c1ccc([N+](=O)[O-])cc1` (configuration not stated): the composite z-score is -0.434. `CC(C)C(=C=CC[C@@H](O)c1cccc(OCCO)c1)C[C@@H](O)c1ccccn1` gave a composite z-score of -1.15. The same measure, in the same setting: as for `C=CCC(OC(C)=O)[C@@H]1[C@@H](N(Cc2cccc3ccccc23)C(=O)c2cccc3ccccc23)c2cc(OCCCO)ccc2N1C(=O)c1ccc2ccccc2c1` (some centres not stated), the figure is 0.0439.

Turning to `CC(=O)N1CC(C(O)C2C=CC3C(=O)NC(=O)C3N2Nc2ccc(Cl)cc2Cl)c2ccccc21` (configuration not stated), the composite z-score came out at 0.439.

As for `COC(=O)[C@@]1(Cc2ccc(F)cc2)[C@H]2c3cc(C(=O)N(C)C)n(Cc4c(CO)[nH]cc(C)c4=O)c3C[C@H]2CN1C(=O)c1ccccc1`, the composite z-score was -0.466. Take `CC(C)[C@H]1NC(=O)[C@@]23C(=O)N[C@@H](Cc4ccccc4)C2[C@H](C)[C@@]2(C)O[C@H]2C3/C=C/CCC/C=C/CNC(=O)[C@H](Cc2ccccc2)NC1=O` (some centres not stated): the composite z-score is -0.684.

`CCOC(=O)C[C@H]1[C@H](OC(=O)c2ccccc2-c2ccccc2)[C@@H](NC(=O)c2ccccc2)c2cc(OCCCO)ccc2N1C(=O)c1ccccc1` came in with a composite z-score of 0.847.

As to `COC(=O)[C@@]1(Cc2ccccc2CN=[N+]=[N-])N=C(c2ccc(OCCCO)cc2)O[C@H]1c1ccccc1`, the composite z-score is 0.191. On the same count and under the same terms, as for `C=C(COC)C(=O)CC[C@@H](OC(=O)c1cccnc1)c1ccccc1OCCO`, the figure is 0.555. On to `CC1CC/C=C\[C@H]2OC34C=CCN(CCN5CCOCC5)C(=O)[C@H]3N(C(C)CO)C(=O)[C@@H]4C2C(=O)O1` (some centres not stated), for which the composite z-score was -1.99. On the same count and under the same terms, for `[N-]=[N+]=NCc1ccccc1[C@H]1OC(c2ccc(OCCCO)cc2)=N[C@@]1(CCS(=O)(=O)c1ccccc1)C(=O)NCc1ccccc1` the value was 0.941; for `COc1ccc([Si](C)(C)[C@H]2[C@H](CCO)O[C@@]3(C(=O)N(Cc4ccc(N5C(=O)c6ccccc6Oc6ccccc65)cc4)c4ccccc43)[C@@H]2C)cc1`, 0.348; for `O=C(NCC(O)CO)[C@@]1(CCS(=O)(=O)c2ccccc2)COC(c2ccc(OCCCO)cc2)=N1` (some centres not stated), 0.904. On the same count and under the same terms, for `C=CCC(OC(C)=O)[C@@H]1[C@@H](N(Cc2cccc3ccccc23)C(=O)Cc2ccc(F)cc2)c2cc(OCCCO)ccc2N1C(=O)c1ccc(-c2ccccc2)cc1` (some centres not stated) the value was 0.674; for `C=CCNC(=O)[C@@H]1[C@H]2C(=O)O[C@H](c3ccccc3)[C@H](c3ccccc3)N2[C@H](c2ccc(O)cc2)[C@@]12C(=O)N(C(=O)OCCOC)c1ccc(C#CCCO)cc12`, 0.389; for `C=CCNC(=O)[C@@H]1[C@H]2C(=O)O[C@H](c3ccccc3)[C@H](c3ccccc3)N2[C@H](c2ccc(OCCO)cc2)[C@@]12C(=O)N(C(=O)OCCOC)c1ccc(C#CCCO)cc12`, 0.736. `C=CCOC(=O)[C@H]1[C@@H]2C(=O)O[C@@H](c3ccccc3)[C@@H](c3ccccc3)N2[C@@H](c2ccc(OCCOC(=O)[C@H]3C[C@H]4C(=O)N[C@@H](CCCCNC(C)=O)C(=O)N4[C@H]3c3cccc(OCCO)c3)cc2)[C@]12C(=O)Nc1ccc(I)cc12` gave a composite z-score of 0.808. On the same count and under the same terms, as for `COCCOC(=O)N1C(=O)[C@@]2(c3cc(C#CC4=CCCCC4)ccc31)[C@H](c1ccc(O)cc1)N1[C@H](c3ccccc3)[C@H](c3ccccc3)OC(=O)[C@H]1[C@@H]2C(=O)NC[C@H](O)c1ccccc1`, the figure is 0.813; as for `CN1C(=O)C2C=CC(C(O)c3ccc(I)cc3)N(Nc3ccccc3)C2C1=O` (configuration not stated), 1.02.

These data come from PubChem BioAssay.
